# Screening data from PubChem.
# The list is not random: actives were taken first. Their share in the collection is about 6.8%.
# Pf Dd2 growth = P. falciparum Dd2 growth inhibitors, primary screen, SYBR Green fluorescence, single dose replicates; 72 h; stronger effect = lower value; activity change, % at 10 µM; hit rate 2.3% among 94,000; in the data active = activity change below about -80%
# Tcruzi prolif = T. cruzi intracellular proliferation inhibitors, primary screen, cell-based, beta-gal Tulahuen parasites, NIH3T3 host, luminescence | T. cruzi beta-gal in NIH3T3, GalScreen luminescence, 90 h | inhibition, % at 8.34 µM | hit rate 5.9% among 77,000 | AID 624255, 2012;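 active = mean inhibition above about 93%, with at least 55% of replicates each passing it, limit read from the data, passing the limit was not always enough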
# C diff growth = C. difficile growth inhibitors, primary screen, HTS | hit rate 0.25% among 86,000 | growth activity, negative = inhibition, % at 16 µg/mL (by protocol) | Clostridium difficile clinical isolate growth, OD600, 24 h; stronger effect = lower value | AID 1259249, 2017;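 active = mean growth activity at or below -80% and every replicate also at or below -80%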;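 also: 0% = DMSO wells and -100% = levofloxacin 16 µg/mL wells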
# * marks the source's active call; other numbers are inactive results; . = no result shown.
SMILES,Pf Dd2 growth,Tcruzi prolif,C diff growth
Cc1ccc(-c2cnc3c(c2)C(=O)N([C@H](C)CO)C[C@@H](C)[C@@H](CN(C)C(=O)c2cccc(F)c2)O3)cc1,-38,.,1
COc1ccc(NC(=O)Nc2ccc3c(c2)C(=O)N([C@@H](C)CO)C[C@@H](C)[C@@H](CN(C)C(=O)Nc2ccc(OC)cc2)OCCCC[C@@H](C)O3)cc1,-45,57,.
COc1ccc(NC(=O)N(C)C[C@H]2OCCCC[C@H](C)Oc3ccc(NC(=O)c4ccccc4)cc3C(=O)N([C@@H](C)CO)C[C@H]2C)cc1,-89*,.,-3
C[C@@H]1CN([C@@H](C)CO)C(=O)c2cc(NC(=O)NC3CCCCC3)ccc2O[C@@H]1CN(C)S(=O)(=O)c1ccc(F)cc1,18,28,-12
C[C@H]1CN([C@@H](C)CO)C(=O)c2cc(NC(=O)CCCN(C)C)ccc2O[C@@H]1CN(C)S(=O)(=O)c1ccccc1,-4,-11,1
COc1cccc(NC(=O)N(C)C[C@H]2Oc3cc(-c4ccccc4OC)ccc3S(=O)(=O)N([C@@H](C)CO)C[C@H]2C)c1,-5,.,-4
C[C@H](CO)N1C[C@H](C)[C@@H](CN(C)Cc2ccc(C(=O)O)cc2)OCCCC[C@H](C)Oc2ccc(NC(=O)NC3CCCCC3)cc2C1=O,21,-12,-3
C/C=C/c1ccc([C@@H]2[C@@H](CO)N3C(=O)CN(C(=O)c4cccc(F)c4)C[C@@H]23)cc1,-48,.,-3
CCC(=O)N1CC2(C1)CN(S(C)(=O)=O)[C@H](CO)c1[nH]c3cc(OC)ccc3c12,52,.,-3
COc1ccccc1NC(=O)N[C@@H]1CC[C@H](CC(=O)N[C@H](C)c2ccccc2)O[C@@H]1CO,0,12,.
COc1ccc(S(=O)(=O)N(C)C[C@H]2OCCCC[C@H](C)Oc3ccc(NS(=O)(=O)c4cccs4)cc3C(=O)N([C@@H](C)CO)C[C@H]2C)cc1,-83*,64,-4
CCC(=O)N1CCC2(CC1)CN(Cc1ccc(Cl)cc1)[C@H](CO)c1[nH]c3cc(OC)ccc3c12,-88*,.,9
COc1cccc(NC(=O)N2C[C@H](O)COC[C@H]3O[C@H](CC(=O)NC4Cc5ccccc5C4)CC[C@@H]32)c1,-54,-38,1
C[C@@H]1CN([C@@H](C)CO)C(=O)c2cccc(NC(=O)CCCCCC(=O)Nc3ccccc3N)c2O[C@@H]1CN(C)Cc1ccc(Cl)c(Cl)c1,-93*,92,.
C[C@@H]1CCCCO[C@H](CN(C)Cc2ccc(C(=O)O)cc2)[C@@H](C)CN([C@@H](C)CO)C(=O)c2cc(N(C)C)ccc2O1,28,-27,2
Cc1noc(C)c1S(=O)(=O)N(C)C[C@H]1OCc2ccccc2-c2c(n(C)c3ccccc23)C(=O)N([C@@H](C)CO)C[C@H]1C,-89*,84,2
N#C[C@@H]1[C@@H](c2ccc(C#Cc3ccccc3F)cc2)[C@H](CO)N1C(=O)C1CCOCC1,-22,69,0
C[C@@H]1CCCCO[C@@H](CN(C)C(=O)Nc2ccccc2)[C@H](C)CN([C@@H](C)CO)C(=O)c2cc(NS(=O)(=O)c3ccccc3)ccc2O1,-26,.,.
COc1cccc(NC(=O)N2[C@H](CO)[C@@H](c3ccccc3)[C@H]2CNCC(C)C)c1,-77,72,-9
C/C=C/c1ccc([C@H]2[C@@H](CO)N3CCCCN(CCC(F)(F)F)C[C@@H]23)cc1,-7,85,4
C[C@H](CO)N1C[C@H](C)[C@@H](CN(C)Cc2cccnc2)Oc2cc(-c3ccncc3)ccc2S1(=O)=O,-31,82,6
Cc1ccc(S(=O)(=O)N[C@H]2CC[C@@H](CC(=O)N3CCN(c4ccccc4)CC3)O[C@@H]2CO)cc1,3,20,-2
O=C(C[C@@H]1C[C@@H]2c3cc(NC(=O)CC4CC4)ccc3O[C@@H]2[C@H](CO)O1)NCc1cccnc1,28,35,-4
C[C@H]1CN([C@@H](C)CO)C(=O)c2c(c3ccccc3n2C)-c2ccccc2CO[C@@H]1CN(C)C(=O)Nc1ccc(-c2ccccc2)cc1,-89*,.,1
COc1cccc(CN2CCC3(CC2)CN(C(=O)C2CC2)[C@H](CO)c2c3c3ccc(OC)cc3n2C)c1,-85*,.,3
SMILES,Pf Dd2 growth,Tcruzi prolif,C diff growth
CO[C@@H]1CN(C)C(=O)c2cc(NC(=O)c3nc4ccccc4s3)ccc2OC[C@@H](C)N(Cc2ccncc2)C[C@H]1C,-87*,84,34
CN(C)CC(=O)N[C@@H]1CC[C@@H](CCNC(=O)Nc2ccc(C(F)(F)F)cc2)O[C@@H]1CO,8,-43,-100*
CN(C)CCCNC(=O)C[C@H]1C=C[C@@H](NC(=O)c2ccccc2F)[C@H](CO)O1,22,10,.
C[C@@H]1CCCCO[C@H](CN(C)C(=O)c2ccccc2)[C@@H](C)CN([C@@H](C)CO)C(=O)c2cc(NC(=O)Nc3cccc4ccccc34)ccc2O1,-82*,86,0
C[C@@H]1CN([C@@H](C)CO)C(=O)c2cc(NC(=O)C3CCCCC3)ccc2O[C@@H](C)CCCCO[C@@H]1CN(C)S(=O)(=O)c1cn(C)cn1,-35,-37,0
COc1ccccc1C#Cc1ccc([C@H]2[C@@H](C#N)N(C(=O)C3CCCC3)[C@H]2CO)cc1,-97*,.,48
CCCNC(=O)[C@@H]1[C@@H](CO)[C@@H]2Cn3c(ccc(-c4ccc(F)cc4)c3=O)[C@@H]2N1C,12,37,1
C/C=C/c1ccccc1[C@@H]1[C@H](C#N)N(c2nc(CC)cs2)[C@H]1CO,-7,.,-6
C[C@H]1CN([C@@H](C)CO)C(=O)c2cccc(NC(=O)CCCCCC(=O)Nc3ccccc3N)c2O[C@@H]1CN(C)C(=O)Nc1ccccc1,-34,.,-2
C[C@@H]1CCCCO[C@@H](CN(C)S(=O)(=O)c2ccc(Cl)cc2)[C@H](C)CN([C@H](C)CO)C(=O)c2cc(NS(=O)(=O)c3ccccc3)ccc2O1,-70,104,0
CO[C@@H]1CN(C)C(=O)c2ccc(NC(=O)Nc3cccc(Cl)c3)cc2OC[C@@H](C)NC[C@H]1C,-84*,-92,.
C[C@@H]1CN([C@H](C)CO)C(=O)c2c(c3ccccc3n2C)-c2ccccc2CO[C@H]1CN(C)S(=O)(=O)c1ccc(C(F)(F)F)cc1,-89*,.,-1
CCCNC(=O)N1[C@H](CO)[C@@H](c2ccccc2)[C@@H]1CNC(=O)c1cccc(F)c1,-3,-4,12
CN(C)CCCNC(=O)[C@H]1[C@H](CO)[C@H]2Cn3c(ccc(-c4ccc(F)cc4)c3=O)[C@H]2N1C,1,-1,1
COCC(=O)N(C)C[C@@H]1Oc2cc(C3=CCCC3)ccc2S(=O)(=O)N([C@H](C)CO)C[C@H]1C,1,.,-2
